A short description of assay [1]: compounds binding Alexa647 anti-His antibody – biochemical, small-molecule microarray, 635 nm fluorescence, artefact control for SMM control protein annotation, primary screen (AID 1128).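 Note: score merges feature fluorescence with signal-to-noise for each printed compound spot.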 The settings on record: higher = more signal.
Assay [2] concerns Human papillomavirus type 1a E7 protein (residues 1-88). Kind of assay: HPV1a E7 small-molecule binders, primary screen, biochemical, small-molecule microarray, residues 1-88, 635 nm (AID 1129). The settings on record: small-molecule microarray binding, fluorescence 635 nm; higher = more signal.
The target in assay [3] is Focal adhesion kinase 1 (Homo sapiens) (UniProt Q05397). Nature of the assay: PTK2 protein binding on printed compound slides – biochemical, small-molecule microarray, 635/667 nm fluorescence, BSA, DTT, primary screen (AID 1130).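 Note: composite of spot emission at 667 nm and signal to noise over triplicate slides.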 The settings on record: 635 nm fluorescence, higher = more signal.
Focal adhesion kinase 1 (Homo sapiens), sequence (Q05397 whole entry, looked up): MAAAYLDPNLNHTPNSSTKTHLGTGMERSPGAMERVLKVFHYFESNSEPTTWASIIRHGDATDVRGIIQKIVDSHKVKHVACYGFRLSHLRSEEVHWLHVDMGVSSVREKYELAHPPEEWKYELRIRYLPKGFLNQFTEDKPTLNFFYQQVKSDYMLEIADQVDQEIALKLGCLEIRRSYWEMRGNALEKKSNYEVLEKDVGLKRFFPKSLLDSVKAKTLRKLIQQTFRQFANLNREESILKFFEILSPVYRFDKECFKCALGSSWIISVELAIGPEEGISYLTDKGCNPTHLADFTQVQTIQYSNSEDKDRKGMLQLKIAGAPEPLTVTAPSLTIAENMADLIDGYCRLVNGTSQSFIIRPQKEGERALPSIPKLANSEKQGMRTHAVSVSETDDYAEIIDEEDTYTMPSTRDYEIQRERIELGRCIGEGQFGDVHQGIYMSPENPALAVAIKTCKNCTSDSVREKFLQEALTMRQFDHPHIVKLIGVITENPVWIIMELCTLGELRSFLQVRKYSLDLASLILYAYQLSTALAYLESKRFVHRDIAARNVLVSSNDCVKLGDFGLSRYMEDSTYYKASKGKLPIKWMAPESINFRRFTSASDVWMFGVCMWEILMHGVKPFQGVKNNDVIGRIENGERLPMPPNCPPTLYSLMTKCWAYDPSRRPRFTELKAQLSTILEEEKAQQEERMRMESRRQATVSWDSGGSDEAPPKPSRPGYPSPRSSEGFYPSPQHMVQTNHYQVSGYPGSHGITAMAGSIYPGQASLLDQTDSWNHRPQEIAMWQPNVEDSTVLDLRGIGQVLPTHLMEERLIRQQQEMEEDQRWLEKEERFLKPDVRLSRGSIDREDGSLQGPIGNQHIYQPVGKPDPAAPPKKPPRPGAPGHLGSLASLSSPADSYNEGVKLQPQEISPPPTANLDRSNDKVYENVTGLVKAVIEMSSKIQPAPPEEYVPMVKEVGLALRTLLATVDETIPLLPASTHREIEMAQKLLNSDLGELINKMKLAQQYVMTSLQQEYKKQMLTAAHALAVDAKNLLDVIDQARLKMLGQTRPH
In assay [4] the test system is Fibrinogen (Alexa647-labelled). Nature of the assay: Alexa647-fibrinogen binding to printed small molecules – biochemical, small-molecule microarray, 635/667 nm fluorescence, artefact control for SMM control-protein annotation, profiling panel (AID 1131).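 Note: z-score merges 667 nm fluorescence with per-spot signal-to-noise over triplicate slides.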 The settings on record: fibrinogen-A647 binding fluorescence, higher = more signal.
The target in assay [5] is Follistatin (Homo sapiens) (UniProt P19883). Kind of assay: FST protein binding to printed compounds – biochemical, small-molecule microarray, 635/667 nm fluorescence, primary screen (AID 1132). The settings on record: 635 nm fluorescence, higher = more signal.
Follistatin (Homo sapiens), sequence (P19883 whole entry, looked up): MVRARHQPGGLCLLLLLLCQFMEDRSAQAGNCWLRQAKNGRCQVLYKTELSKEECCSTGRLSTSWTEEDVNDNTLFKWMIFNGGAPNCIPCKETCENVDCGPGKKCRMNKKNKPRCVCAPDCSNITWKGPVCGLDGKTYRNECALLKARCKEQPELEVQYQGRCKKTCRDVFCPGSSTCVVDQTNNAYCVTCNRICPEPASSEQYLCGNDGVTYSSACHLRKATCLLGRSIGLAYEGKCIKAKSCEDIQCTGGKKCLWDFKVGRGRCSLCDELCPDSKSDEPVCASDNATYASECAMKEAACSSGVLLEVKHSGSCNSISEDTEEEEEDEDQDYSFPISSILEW
In assay [6] the target is Fibroblast growth factor 2 (Homo sapiens) (UniProt P09038). Nature of the assay: basic fibroblast growth factor binding to printed compounds – biochemical, small-molecule microarray, 635/667 nm fluorescence, primary screen (AID 1133). The settings on record: FGF2, fluorescence 635/667, higher = more signal.
Fibroblast growth factor 2 (Homo sapiens), sequence (P09038 whole entry, looked up): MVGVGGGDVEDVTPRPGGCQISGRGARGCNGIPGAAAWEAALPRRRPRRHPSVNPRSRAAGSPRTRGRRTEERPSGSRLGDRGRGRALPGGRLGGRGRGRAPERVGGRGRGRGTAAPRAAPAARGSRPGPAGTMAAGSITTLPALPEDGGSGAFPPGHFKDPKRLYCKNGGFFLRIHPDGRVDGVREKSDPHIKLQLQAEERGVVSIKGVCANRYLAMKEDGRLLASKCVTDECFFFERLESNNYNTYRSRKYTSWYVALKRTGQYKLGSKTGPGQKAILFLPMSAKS
The nature of assay [7]: JC-1 mitochondrial potential readout, lung cancer cells – cell-based, A549, JC-1 fluorescence, basal, 24 h, 100 nL, profiling panel (AID 1138).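 Note: A549 lung adenocarcinoma cells under basal conditions with no added stimulus; test concentration not given here.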 The settings on record: higher = more signal.
Another assay deals with Lefty1. Kind of assay: Lefty1 protein binding to printed compounds – biochemical, small-molecule microarray, 635/667 nm fluorescence, primary screen (AID 1139). The settings on record: fluorescence 635/667, higher = more signal.
The test system of assay [8] is wheat germ agglutinin (Triticum aestivum), Alexa647-labelled. Kind of assay: Alexa647-WGA lectin binding to printed small molecules – biochemical, small-molecule microarray, 635/667 nm fluorescence, artefact control for SMM control-protein annotation, profiling panel (AID 1140).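 Note: score merges 667 nm feature emission with signal to noise over triplicate slides.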 The settings on record: WGA-A647 binding, 635 nm fluorescence, higher = more signal.
Assay [9] concerns the target Luciferin 4-monooxygenase (Photinus pyralis) (UniProt P08659). Kind of assay: inhibition of purified Photinus pyralis luciferase – biochemical, luminescence, purified enzyme, 2006 set, primary screen (AID 1141).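 Note: cell-free assay with purified firefly luciferase at 100 ng per well in PBS; test concentration not given here.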 The settings on record: purified firefly luciferase, SteadyGlo luminescence, 30 min; higher = more signal, called active from +8 up or from −8 down.
Assay [10] concerns Wnt5a (protein binding on small-molecule microarray). Nature of the assay: small molecules binding Wnt5a protein – biophysical, small-molecule microarray, 635/667 nm fluorescence, primary screen (AID 1142).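 Note: fluorescence read at 667 nm with signal to noise per printed feature.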 The settings on record: 635 nm fluorescence, higher = more signal.
Assay [11] in a line: ATP-based viability of Huh7 replicon cells – cell-based, CellTiter-Glo luminescence, basal, 48 h, cytotoxicity control for HCV replication inhibitor project, primary screen (AID 1143).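 Note: Huh7 hepatoma cells carrying a hepatitis C replication reporter with no stimulus; test concentration not given here.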 The settings on record: higher = more signal, called active from +8 up or from −8 down. Background: A replicon is a self-replicating genome or part of one, used to study replication in cells.
The nature of assay [12]: Pseudomonas biofilm growth suppression – PAO1 strain, BacTiter-Glo luminescence, LB-PBS, primary screen (AID 1144). The settings on record: P. aeruginosa PAO1 biofilm, 12 h, higher = more signal.
Assay [13] in a line: basal CRE-LacZ reporter activity in PC12 – cell-based, unstimulated, primary screen (AID 1145). The settings on record: no forskolin, luminescence, 4.5 h, higher = more signal, called active from +8 up or from −8 down.
Assay [14] in a line: forskolin-driven CRE-LacZ activity in PC12 – cell-based, CRE-LacZ reporter, forskolin-stimulated, primary screen (AID 1146).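 Note: PC12 cells with 6xCRE LacZ reporter stimulated by forskolin 10 µM; beta-galactosidase reporter signal reflecting CREB driven transcription.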 The settings on record: luminescence, 4.5 h, higher = more signal, called active from +8 up or from −8 down.
The target of assay [15] is Streptavidin (Streptomyces avidinii) (UniProt P22629). Kind of assay: compounds binding control protein streptavidin – biophysical, small-molecule microarray, 635/667 nm fluorescence, artefact control for SMM compound annotation, primary screen (AID 1147).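 Note: signal reflects streptavidin binding to arrayed compounds as a control protein.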 The settings on record: higher = more signal.
Streptavidin (Streptomyces avidinii), sequence (P22629 whole entry, looked up): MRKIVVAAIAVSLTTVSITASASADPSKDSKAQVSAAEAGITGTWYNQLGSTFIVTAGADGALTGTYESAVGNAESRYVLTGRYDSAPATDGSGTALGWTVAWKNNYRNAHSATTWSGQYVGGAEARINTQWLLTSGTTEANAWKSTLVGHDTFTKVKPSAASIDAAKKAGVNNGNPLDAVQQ
A short description of assay [16]: probe aInhba binding on compound microarray – biochemical, small-molecule microarray, 635/667 nm fluorescence, primary screen (AID 1148).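 Note: score merges 667nm spot fluorescence with signal-to-noise for antibody binding to printed compounds.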 The settings on record: higher = more signal.
Assay [17] concerns the target Torsin-1A (Homo sapiens) (UniProt O14656). Kind of assay: TOR1A wild-type binding on microarray – cell lysate, small-molecule microarray, lysate, 635/667 nm, primary screen (AID 1149). The settings on record: COS7 hTOR1A-WT lysate, 635 nm fluorescence, higher = more signal.
Assay [18] has the same target. Kind of assay: torsin A mutant lysate binding on microarrays – cell lysate, small-molecule microarray, COS7 lysate, 635/667 nm fluorescence, primary screen (AID 1150).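 Note: score pools 667 nm emission and signal to noise measuring lysate protein binding.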 The settings on record: COS7 hTOR1A mutant lysate, 635 nm fluorescence, higher = more signal.
The subject of assay [19] is Sonic hedgehog protein (Shh). Kind of assay: Sonic hedgehog microarray binding compounds – biochemical, small-molecule microarray, 635/667 nm fluorescence, primary screen (AID 1151).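 Note: Shh protein binding to compounds spotted on small-molecule microarray slides; score combines spot fluorescence intensity with signal-to-noise across triplicate slides.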 The settings on record: 635 nm fluorescence, higher = more signal.

The text below walks through data of PubChem BioAssay.

Activity calls are given as the source filed them. Unless noted, the rule behind the calls is not given here.

Torsin-1A (Homo sapiens), sequence (O14656 whole entry, looked up): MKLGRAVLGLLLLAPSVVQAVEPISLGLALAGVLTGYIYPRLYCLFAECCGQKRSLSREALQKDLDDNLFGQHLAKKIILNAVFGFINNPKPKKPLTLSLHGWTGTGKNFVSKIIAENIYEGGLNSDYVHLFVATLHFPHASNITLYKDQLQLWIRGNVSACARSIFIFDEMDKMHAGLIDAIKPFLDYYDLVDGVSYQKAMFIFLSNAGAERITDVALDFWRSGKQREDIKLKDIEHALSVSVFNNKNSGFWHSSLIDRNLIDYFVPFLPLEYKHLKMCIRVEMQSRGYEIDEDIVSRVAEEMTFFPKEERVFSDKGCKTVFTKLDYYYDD
Luciferin 4-monooxygenase (Photinus pyralis), sequence (P08659 whole entry, looked up): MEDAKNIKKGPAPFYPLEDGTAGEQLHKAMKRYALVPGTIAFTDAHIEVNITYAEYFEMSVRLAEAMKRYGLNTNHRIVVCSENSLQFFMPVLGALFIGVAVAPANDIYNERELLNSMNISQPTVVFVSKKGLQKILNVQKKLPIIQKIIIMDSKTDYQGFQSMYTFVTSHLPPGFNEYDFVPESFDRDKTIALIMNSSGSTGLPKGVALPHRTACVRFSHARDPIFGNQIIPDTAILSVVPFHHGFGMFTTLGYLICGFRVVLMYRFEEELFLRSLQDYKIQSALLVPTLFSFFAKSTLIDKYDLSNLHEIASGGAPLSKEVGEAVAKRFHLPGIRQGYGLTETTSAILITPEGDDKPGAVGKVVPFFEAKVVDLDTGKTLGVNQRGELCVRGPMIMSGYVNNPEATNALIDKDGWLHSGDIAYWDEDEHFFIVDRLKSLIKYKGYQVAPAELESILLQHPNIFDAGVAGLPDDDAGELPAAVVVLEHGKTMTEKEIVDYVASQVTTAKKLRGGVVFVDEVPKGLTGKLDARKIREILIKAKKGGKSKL

With `COCCOC(=O)N1C(=O)[C@@]2(c3cc(C#CCCO)ccc31)[C@H](c1ccc(O)cc1)N1[C@H](c3ccccc3)[C@H](c3ccccc3)OC(=O)[C@H]1[C@@H]2C(=O)Nc1nc2ccccc2s1`, the composite z-score came to 0.607 in [1]; 1.19 in assay [2]; 0.214 in assay [3]; 0.992 in assay [4]; 1.27 in [5]; 0.955 in assay [6]. The composite z-score in the assay on Lefty1 was 1.22; in [8], 0.658; in assay [10], 0.607; in assay [15], 0.996; in assay [16], -0.0062; with Torsin-1A (Homo sapiens) [17], -0.0624. For the same molecule, the composite z-score with Torsin-1A (Homo sapiens) [18] was determined as 0.236; in assay [19] it was 2.03. Further, the z-score was -2.54 in [7]; 0.0884 (inactive) in assay [9]; -2.49 (inactive) in assay [11]; -1.24 (inactive) in assay [12]; -1.7 (inactive) in [13]; -0.0062 (inactive) in assay [14].

For `CCC1=C2CN(Cc3ccccc3Br)[C@@H]([C@@H](O)Cc3ccccc3)C2C=CCC1` (stereo not given in full), the composite z-score in [1] was 1.23; in assay [2] it was 1.13; in assay [3] it was 0.172; in assay [4], 0.455; in assay [5], 0.651; in [6] it was 0.209. The composite z-score in the assay with Lefty1 was 1.25; in [8], 0.291; in [10], 0.0361; in [15], 0.721; in assay [16] it was -0.105; in the assay with Torsin-1A (Homo sapiens) [17], 0.476. In addition, the figures for the composite z-score (with Torsin-1A (Homo sapiens) [18]; in [19]) were 0.212 and 0.675, respectively. For the same molecule, the z-score in assay [7] was -0.7; in assay [9], -0.852 (inactive); in assay [11] it was -5.22 (inactive); in assay [12], -0.709 (inactive); in assay [13], 2.12 (inactive); in assay [14], 4.84 (inactive).

In the case of `Cc1ccc(S[C@]2(C(=O)NC(C)C)CC(=O)N(C3Cc4ccccc4C3)[C@@H]2c2ccc(CO)cc2)cc1`, the composite z-score is 2.13 in assay [1]; 0.627 in [2]; 0.447 in assay [3]; 0.686 in assay [4]; 0.34 in assay [5]; -0.438 in assay [6]. Besides, the composite z-score was 0.123 with Lefty1; 0.923 in [8]; -0.157 in assay [10]; -0.37 in [15]; -0.32 in assay [16]; 0.876 with Torsin-1A (Homo sapiens) [17]. Also, the values for the composite z-score (with Torsin-1A (Homo sapiens) [18]; in assay [19]) were 0.764 and 1.67, respectively. Besides, the z-score in assay [7] was 0.186; in assay [9], 0.187 (inactive); in [11], -4.65 (inactive); in [12] it was -0.132 (inactive); in [13], -0.231 (inactive); in assay [14] it was 0.978 (inactive).

In the case of `O=C1C[C@@](C(=O)NCCN2CCOCC2)(c2ccc([N+](=O)[O-])cc2)[C@@H](c2ccc(CO)cc2)N1C1CCCCC1`, the composite z-score in [1] is 0.926; in assay [2] it was 0.666; in assay [3] it was -0.442; in assay [4], 0.63; in [5], 1.16; in [6], 1.22. Besides, the composite z-score in the assay with Lefty1 came to 0.0031; in [8], 0.43; in assay [10], 0.25; in assay [15] it was 0.316; in assay [16] it was 0.196; with Torsin-1A (Homo sapiens) [17], 0.143. The results for the composite z-score (in the assay with Torsin-1A (Homo sapiens) [18]; in assay [19]) were 0.555 and 0.452, respectively. Moreover, the z-score in assay [7] is 1.11; in [9] it was -0.83 (inactive); in [11], 0.204 (inactive); in assay [12] it was 0.82 (inactive); in assay [13], 0.351 (inactive); in [14], -0.303 (inactive).

Turning to `N#Cc1ccc(NN2C(C(O)c3ccc(I)cc3)C=CC3C(=O)N(c4ccccc4)C(=O)C32)cc1` (stereo not given), the composite z-score in assay [1] is 1.33; in [2], 1.25; in assay [3] it was 0.945; in assay [4], 0.945; in assay [5], 0.402; in assay [6], -0.194. Moreover, the composite z-score in the assay on Lefty1 is -0.491; in [8] it was 1.3; in assay [10], 0.205; in assay [15], 0.941; in assay [16] it was -0.0645; in the assay with Torsin-1A (Homo sapiens) [17], -0.147. Further, the values for the composite z-score (with Torsin-1A (Homo sapiens) [18]; in [19]) were 0.629 and -0.468, respectively. Further, the z-score is 1.96 in assay [7]; 0.628 (inactive) in [9]; 0.559 (inactive) in assay [11]; -0.363 (inactive) in assay [12]; -1.49 (inactive) in assay [13]; -0.755 (inactive) in assay [14].

As to `CC1=C([C@H](O)CCc2ccccc2)[C@H](CO)[C@@H]2C(=O)N(Cc3ccccc3)C(=O)[C@@H]2C1`, the composite z-score in assay [1] was 0.635; in [2] it was 0.0269; in [3], 0.194; in [4], 0.962; in [5] it was 0.738; in [6], 0.113. In addition, the composite z-score was 0.388 with Lefty1; 0.313 in [8]; 0.079 in assay [10]; 0.925 in assay [15]; -0.0451 in [16]; -0.0669 in the assay with Torsin-1A (Homo sapiens) [17]. For the same molecule, the results for the composite z-score (with Torsin-1A (Homo sapiens) [18]; in [19]) were 0.279 and 0.256, respectively. Moreover, the z-score in [7] was 0.901; in assay [9], 0.215 (inactive); in assay [11], -0.932 (inactive); in [12] it was -1.43 (inactive); in assay [13] it was 0.851 (inactive); in [14], -0.425 (inactive).
